Bioassay records: PubChem BioAssay, several laboratories
MBD2 DNA inh: inhibitors of human MBD2 binding to methylated oligonucleotide; hit rate 0.31% among 370,000; AID 686964; Q9UBB5; TR-FRET; inhibition, % at 4.4 µM; in the data active = inhibition above about 13%
KLK7 zymogen act: activators of human kallikrein-7 zymogen; hit rate 0.9% among 370,000; AID 652039; activation, % at 7 µM; purified proKLK7, EDANS-DABCYL substrate fluorescence; 100% is mature enzyme control, 0% vehicle; P49862;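 active = activation above the mean of all tested compounds plus 3 SD, computed per campaign excluding outliers beyond control limits, cut at about 13% in these data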
UHRF1 MBD2 ctr: human UHRF1 methylated DNA binding inhibitors. hit rate 0.75% among 370,000. UHRF1 binding to methylated oligo, TR-FRET. inhibition, % at 4.4 µM. Q96T88. AID 687016; in the data active = inhibition above about 21%;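 also: UHRF1 SRA domain binding a hemimethylated CpG hairpin DNA probe; 0% = median of test compound wells and 100% = reference inhibitor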
Neddyl block: cullin neddylation inhibition; AID 651699; P61081+Q13564; hit rate 0.58% among 360,000; TR-FRET cullin neddylation, biochemical; calls only at 25 µM; in the data active = inhibition above about 36%
LEDGF integ inh: blocks HIV-1 LEDGF/p75-dependent DNA integration. TR-FRET IN-LEDGF/p75 DNA integration, Eu/Cy5. AID 743269. inhibition, % at 3.7 µM. hit rate 0.64% among 370,000;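 active = inhibition above the screen-wide mean plus 3 SD, cut at about 13% in these data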;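 also: signal is the Cy5 over europium emission ratio at 671 and 618 nm; 0% = plate median of compound wells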
Rin1 Abl inh: human Rin1-Abl interaction inhibition. P00519+Q13671. TR-FRET Rin1/Abl binding, biochemical. inhibition, % at 7.35 µM. hit rate 0.4% among 360,000; in the data active = inhibition above about 5%, passing the limit was not always enough
KLK7 act conf: confirmation of human kallikrein-7 zymogen activators; activation, % at 7 µM; hit rate 68% among 3,200; purified proKLK7, EDANS-DABCYL substrate fluorescence; scaled: vehicle 0, mature enzyme 100; shares compounds with KLK7 zymogen act;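 active = activation, as change over the incubation, above the mean of all tested compounds plus 3 SD, cut at about 13% in these data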
EDANS interfere: counter-screen for kallikrein-7 activators: EDANS-DABCYL optical interference | EDANS-DABCYL substrate fluorescence interference, no enzyme, 4 h; solvent 0%, active enzyme control 100% | hit rate 80% among 3,200 | activation, % at 7 µM | shares compounds with KLK7 zymogen act;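 active = activation above the all-compound mean plus 3 SD, ignoring values outside control-based bounds, cut at about 4.8% in these data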;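 also: value is the 4 h activation minus the activation read at time zero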
K7 EDANS ctr: optically interferes with EDANS-DABCYL fluorescence, kallikrein-7 activator counter-screen. EC50, µM. EDANS-DABCYL peptide fluorescence interference, no enzyme. hit rate 20% among 250. shares compounds with KLK7 zymogen act;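 active = compounds that raise the fluorescence signal in this interference counterscreen, with EC50 at or below 10 µM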;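 also: intact quenched peptide substrate alone read at 355 nm excitation and 520 nm emission; signal is fluorescence gain from T0 to T4 after four hours at room temperature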
* = called active by the depositor; i = inactive; nt = no result given. Compounds with a hit are over-represented: about 3.1% of the library has one in this group of screens.

SMILES | MBD2 DNA inh | KLK7 zymogen act | UHRF1 MBD2 ctr | Neddyl block | LEDGF integ inh | Rin1 Abl inh | KLK7 act conf | EDANS interfere | others
N#Cc1cc(C(=O)c2cc(F)ccc2O)cn(-c2nccs2)c1=O | -5 | 25* | -13 | i | 10 | -4 | 42* | 46*
CN(CCCC1CCCC1)C(=O)CCc1nnc(-c2ccccc2)o1 | 0 | 1 | 2 | i | -8 | 0 | nt | nt
CC(C)C(NC(=O)C1CCCCC1)C(=O)NCc1ccccn1 (configuration not stated) | 3 | 0 | 2 | i | -3 | -1 | nt | nt
Cc1cc(C)n2cc(CSCc3ccccc3)nc2n1 | 3 | 14* | -2 | nt | 0 | 2 | 25* | 21* | K7 EDANS ctr=>70
Cc1cc(/C=C(\C#N)C(=O)Nc2ccccc2F)c(C)[nH]1 | -3 | 32* | 5 | i | 3 | -6 | 6 | 6.9*
Cc1c2cccn2cc[n+]1C | -2 | 18* | -1 | nt | -2 | -3 | 32* | 27*
CN(C)/C=N/c1nc2nccc(-c3ccc(Cl)cc3)n2n1 | 1 | 18* | 7 | nt | 3 | -1 | 66* | 69*
CCOC(=O)C1(C)CCCN(C(=O)c2cc(F)cc(F)c2)C1 (configuration not stated) | 0 | 0 | 2 | i | 1 | -3 | nt | nt
O=C(Nc1ccc2[nH]c(=O)[nH]c2c1)c1c(F)c(F)c(F)c(F)c1F | -11 | 19* | -2 | i | -1 | 3 | 29* | 22* | K7 EDANS ctr=i
O=C(CCSc1ccc(Cl)c(Cl)c1)NC12CC3CC(CC(C3)C1)C2 | -1 | 0 | 10 | i | -2 | -4 | nt | nt
O=C(C1CC(=O)N(c2ccc3c(c2)OCCO3)C1)N1CCN(c2cccc(C(F)(F)F)c2)CC1 (configuration not stated) | 3 | 0 | -2 | i | 1 | -3 | nt | nt
CC(=O)Nc1cc(-c2cccc(C(=O)N(C)C)c2)cn2c(-c3ccccc3)cnc12 | -1 | 0 | -3 | i | -2 | 2 | nt | nt
CC1Nc2ccccc2C(=O)N1NS(=O)(=O)c1ccccc1 (configuration not stated) | -5 | 21* | -2 | nt | 4 | -2 | 4 | 4.5*
OC1c2c(F)cccc2N=C2CCCCN21 (configuration not stated) | -5 | 14* | 13 | nt | -1 | -1 | 11 | 8.3*
CN1OC[C@@H]2CN(C(=O)C3CCCCC3)[C@H](c3ccc(N4CCCCC4)cc3)C[C@@H]21 | -4 | 0 | -3 | nt | -9 | nt | nt | nt
CCc1ccccc1NC(=O)CC1SCCNC1=O (configuration not stated) | -1 | 1 | 4 | i | 5 | 6 | nt | nt
COc1cccc(Oc2c(C)oc3c(CN4CCOCC4)c(O)ccc3c2=O)c1 | -6 | 31* | 2 | nt | -2 | -3 | 12 | 23*
C/C=C/C(=O)Nc1cccc(C2=NOC3(C2)C[C@@H](C(N)=O)N(C(=O)C(c2ccccc2)c2ccccc2)C3)c1 (some centres not stated) | -2 | 1 | -4 | i | 1 | 0 | nt | nt
COCCn1c(-c2ccco2)nc2nc3ccccc3nc21 | -2 | 43* | -6 | nt | 1 | -3 | 62* | 82*
CS(=O)(=O)N(CC(=O)N1CCOCC1)c1ccc(Cl)cc1 | 3 | 1 | 1 | i | -3 | 2 | nt | nt
COCCCNC(=O)c1c(N)n(-c2cccc(S(N)(=O)=O)c2)c2nc3ccccc3nc12 | -2 | 20* | -6 | nt | 0 | 4 | -20 | -66
Cn1nccc1-c1ccc(C(=O)Nc2cccc(NS(C)(=O)=O)c2)c2occc12 | 8 | 0 | 4 | i | -1 | 4 | nt | nt
CCOC(=O)c1cnn2c(C(F)(F)F)cc(-c3ccco3)nc12 | 3 | 31* | -4 | nt | 0 | -5 | 26* | 43*
COc1ccc(-c2cc3ccc(O)cc3oc2=O)cc1 | -5 | 53* | -7 | i | 2 | -1 | 75* | 74*
